We go through seven sequences from article PMC7862700, “An all-to-all approach to the identification of sequence-specific readers for epigenetic DNA modifications on cytosine”.

Common to all, as to assay: DAPPL (digital affinity profiling via proximity ligation, sequencing); 10 mM Tris-HCl pH 7.5, 50 mM NaCl, 1 mM DTT, 4% glycerol, room temperature, 30 min; GST-TFs on glutathione beads, 16-mer random dsDNA library, 0.1% formaldehyde crosslink after washing; high values mean tight binding
What all share (conditions): protein: recombinant; tags: N-terminal GST; dsDNA, one strand shown

One test addresses T1, FLI1 (Homo sapiens, UniProt Q01543 1-452).
T1 sequence: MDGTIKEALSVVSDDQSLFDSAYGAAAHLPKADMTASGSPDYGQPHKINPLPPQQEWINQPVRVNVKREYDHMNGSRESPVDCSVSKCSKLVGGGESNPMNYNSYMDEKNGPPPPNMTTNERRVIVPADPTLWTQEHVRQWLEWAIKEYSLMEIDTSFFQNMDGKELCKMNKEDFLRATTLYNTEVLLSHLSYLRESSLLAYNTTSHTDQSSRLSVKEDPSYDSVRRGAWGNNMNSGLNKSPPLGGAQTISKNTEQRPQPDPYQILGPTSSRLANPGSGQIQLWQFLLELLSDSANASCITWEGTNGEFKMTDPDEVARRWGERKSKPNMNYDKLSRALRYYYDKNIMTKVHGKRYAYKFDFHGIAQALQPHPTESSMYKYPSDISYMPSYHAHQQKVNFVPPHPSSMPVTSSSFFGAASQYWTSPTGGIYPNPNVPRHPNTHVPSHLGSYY
An outline of the steps: (§1)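 Binding signal is given per hexamer as its read frequency for a factor divided by its frequency in the tag-only sample. GST-fused human transcription factors were expressed in yeast, captured on glutathione beads, barcoded with DNA and pooled with that sample, then incubated with 200 nmole of a 16-mer random double-stranded DNA library in Tris/NaCl/DTT/glycerol buffer for 30 min at room temperature. The pools were then washed, crosslinked, proximity-ligated, amplified by PCR and sequenced on an Illumina NextSeq500.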

The target in a further test is T2, ELK1 (Homo sapiens, UniProt P19419 1-428).
T2 sequence: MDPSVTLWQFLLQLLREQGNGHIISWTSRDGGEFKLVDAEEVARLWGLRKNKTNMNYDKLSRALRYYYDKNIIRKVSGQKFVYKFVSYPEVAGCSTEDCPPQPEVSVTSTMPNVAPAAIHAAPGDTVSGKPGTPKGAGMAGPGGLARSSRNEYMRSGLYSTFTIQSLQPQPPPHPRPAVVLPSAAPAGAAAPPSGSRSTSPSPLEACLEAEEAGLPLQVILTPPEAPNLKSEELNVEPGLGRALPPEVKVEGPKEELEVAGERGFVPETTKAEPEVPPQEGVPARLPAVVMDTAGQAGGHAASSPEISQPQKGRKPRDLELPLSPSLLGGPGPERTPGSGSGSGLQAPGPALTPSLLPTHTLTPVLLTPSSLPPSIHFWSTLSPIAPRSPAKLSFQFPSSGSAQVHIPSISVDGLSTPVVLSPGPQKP
An outline of the steps: as §1

The target in a further test is T3, GABPA (Homo sapiens, UniProt Q06546 1-454).
T3 sequence: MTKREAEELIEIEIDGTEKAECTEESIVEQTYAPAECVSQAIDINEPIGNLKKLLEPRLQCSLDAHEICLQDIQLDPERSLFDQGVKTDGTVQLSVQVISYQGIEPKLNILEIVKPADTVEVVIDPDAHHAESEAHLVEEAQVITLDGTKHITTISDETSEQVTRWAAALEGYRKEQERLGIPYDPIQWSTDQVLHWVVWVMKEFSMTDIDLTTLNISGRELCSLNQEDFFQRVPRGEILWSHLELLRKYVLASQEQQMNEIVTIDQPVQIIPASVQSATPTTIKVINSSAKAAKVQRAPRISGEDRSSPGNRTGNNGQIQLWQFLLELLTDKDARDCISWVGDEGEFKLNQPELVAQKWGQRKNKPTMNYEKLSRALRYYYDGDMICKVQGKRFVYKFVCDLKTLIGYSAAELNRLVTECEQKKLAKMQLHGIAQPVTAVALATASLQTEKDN
An outline of the steps:
as §1

In another test the target is T4, ERG (Homo sapiens, UniProt P11308 1-479).
T4 sequence: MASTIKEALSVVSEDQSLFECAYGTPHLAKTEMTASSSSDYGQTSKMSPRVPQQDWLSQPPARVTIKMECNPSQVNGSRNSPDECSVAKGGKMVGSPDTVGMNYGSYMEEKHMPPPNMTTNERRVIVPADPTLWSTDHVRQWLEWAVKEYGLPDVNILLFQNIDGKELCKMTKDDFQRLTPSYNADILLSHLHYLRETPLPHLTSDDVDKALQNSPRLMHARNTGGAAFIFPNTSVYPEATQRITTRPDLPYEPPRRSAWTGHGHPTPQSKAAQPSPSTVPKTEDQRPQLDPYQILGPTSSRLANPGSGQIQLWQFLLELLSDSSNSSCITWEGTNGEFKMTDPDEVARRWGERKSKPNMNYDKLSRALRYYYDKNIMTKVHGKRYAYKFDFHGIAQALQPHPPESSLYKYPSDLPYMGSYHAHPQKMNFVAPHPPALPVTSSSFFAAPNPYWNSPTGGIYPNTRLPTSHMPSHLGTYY
The method in brief: as §1

In a further test the target is ELF1 (Homo sapiens, UniProt P32519 1-619). The method in brief: as §1
Another test deals with T5, EHF (Homo sapiens, UniProt Q9NZC4 1-300).
T5 sequence: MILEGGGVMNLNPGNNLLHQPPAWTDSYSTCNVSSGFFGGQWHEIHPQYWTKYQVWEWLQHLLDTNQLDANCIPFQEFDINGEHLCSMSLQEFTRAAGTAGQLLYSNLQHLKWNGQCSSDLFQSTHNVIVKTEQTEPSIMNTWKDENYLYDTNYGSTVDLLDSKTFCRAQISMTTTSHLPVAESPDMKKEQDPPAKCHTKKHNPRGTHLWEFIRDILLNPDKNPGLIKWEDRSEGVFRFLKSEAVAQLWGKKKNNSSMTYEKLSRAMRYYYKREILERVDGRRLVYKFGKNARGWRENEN
The method in brief:
as §1

The target in another test is SPI1 (Homo sapiens, UniProt P17947 1-270). An outline of the steps:
as §1

Another test deals with SPIB (Homo sapiens, UniProt Q01892 1-262). An outline of the steps:
as §1

In the next test the target is T6, ELK3 (Homo sapiens, UniProt P41970 1-407).
T6 sequence: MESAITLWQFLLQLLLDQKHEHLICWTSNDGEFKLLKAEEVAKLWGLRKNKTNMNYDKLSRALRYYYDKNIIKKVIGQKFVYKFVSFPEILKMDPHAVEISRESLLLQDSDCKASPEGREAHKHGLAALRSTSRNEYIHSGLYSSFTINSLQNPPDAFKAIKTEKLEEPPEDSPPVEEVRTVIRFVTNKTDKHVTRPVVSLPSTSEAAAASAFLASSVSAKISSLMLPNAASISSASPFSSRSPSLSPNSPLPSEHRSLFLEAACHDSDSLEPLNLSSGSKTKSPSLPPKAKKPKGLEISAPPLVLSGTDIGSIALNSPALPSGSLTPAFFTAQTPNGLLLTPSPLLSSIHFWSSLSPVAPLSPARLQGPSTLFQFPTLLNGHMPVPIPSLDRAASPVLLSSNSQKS
The method in brief:
as §1

SPIB, sequence (Q01892 whole entry): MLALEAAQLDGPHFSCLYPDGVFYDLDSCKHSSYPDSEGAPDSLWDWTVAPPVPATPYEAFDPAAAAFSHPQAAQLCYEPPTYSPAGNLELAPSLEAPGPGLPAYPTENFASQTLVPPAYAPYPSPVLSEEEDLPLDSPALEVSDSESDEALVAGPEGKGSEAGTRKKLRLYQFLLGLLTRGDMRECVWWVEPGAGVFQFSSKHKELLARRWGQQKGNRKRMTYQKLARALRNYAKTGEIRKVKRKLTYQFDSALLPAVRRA
ELF1, sequence (P32519 whole entry): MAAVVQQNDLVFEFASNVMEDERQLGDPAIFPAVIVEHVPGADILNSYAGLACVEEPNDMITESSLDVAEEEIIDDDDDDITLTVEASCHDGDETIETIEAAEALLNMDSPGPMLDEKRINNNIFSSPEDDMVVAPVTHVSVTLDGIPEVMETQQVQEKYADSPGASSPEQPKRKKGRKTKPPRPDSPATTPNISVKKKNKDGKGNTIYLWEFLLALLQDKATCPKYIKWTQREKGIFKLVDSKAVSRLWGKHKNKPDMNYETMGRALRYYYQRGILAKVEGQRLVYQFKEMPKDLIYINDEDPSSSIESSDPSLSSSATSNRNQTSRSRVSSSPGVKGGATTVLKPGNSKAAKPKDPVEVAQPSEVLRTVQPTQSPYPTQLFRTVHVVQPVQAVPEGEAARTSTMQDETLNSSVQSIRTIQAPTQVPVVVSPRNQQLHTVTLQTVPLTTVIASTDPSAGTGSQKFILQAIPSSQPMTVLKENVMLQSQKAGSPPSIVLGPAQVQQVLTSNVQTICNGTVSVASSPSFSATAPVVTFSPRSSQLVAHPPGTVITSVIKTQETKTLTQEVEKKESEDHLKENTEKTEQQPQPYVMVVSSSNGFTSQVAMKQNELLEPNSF

For the sequence AACATG, the binding signal with FLI1 was 1.24 fold enrichment (6-mer frequency, TF over GST control); in the test with ELK1 it was 1.21 fold enrichment (6-mer frequency, TF over GST control); with GABPA, 1.15 fold enrichment (6-mer frequency, TF over GST control); with ERG, 1.16 fold enrichment (6-mer frequency, TF over GST control); with ELF1, 1.22 fold enrichment (6-mer frequency, TF over GST control); with EHF, 1.05 fold enrichment (6-mer frequency, TF over GST control). For the same sequence, the binding signal is 1.15 fold enrichment (6-mer frequency, TF over GST control) with SPI1; 1.16 fold enrichment (6-mer frequency, TF over GST control) with SPIB; 1.19 fold enrichment (6-mer frequency, TF over GST control) in the test with ELK3.
Take CGAATT: the binding signal with FLI1 was 1.13 fold enrichment (6-mer frequency, TF over GST control); with ELK1, 1.1 fold enrichment (6-mer frequency, TF over GST control); in the test with GABPA, 1.27 fold enrichment (6-mer frequency, TF over GST control); in the test with ERG, 1.23 fold enrichment (6-mer frequency, TF over GST control); in the test with ELF1 it was 1.2 fold enrichment (6-mer frequency, TF over GST control); with EHF it was 1.19 fold enrichment (6-mer frequency, TF over GST control). Also, the binding signal is 1.22 fold enrichment (6-mer frequency, TF over GST control) with SPI1; 1.23 fold enrichment (6-mer frequency, TF over GST control) with SPIB; 1.23 fold enrichment (6-mer frequency, TF over GST control) in the test with ELK3.
In the case of TAGTCC, the binding signal in the test with FLI1 is 1.09 fold enrichment (6-mer frequency, TF over GST control); in the test with ELK1, 1.05 fold enrichment (6-mer frequency, TF over GST control); with GABPA it was 1.12 fold enrichment (6-mer frequency, TF over GST control); in the test with ERG, 1.08 fold enrichment (6-mer frequency, TF over GST control); in the test with ELF1, 1.15 fold enrichment (6-mer frequency, TF over GST control); with EHF, 1.05 fold enrichment (6-mer frequency, TF over GST control). For the same sequence, the binding signal is 1.07 fold enrichment (6-mer frequency, TF over GST control) in the test with SPI1; 1.06 fold enrichment (6-mer frequency, TF over GST control) with SPIB; 1.07 fold enrichment (6-mer frequency, TF over GST control) with ELK3.
Regarding CCTCCG, the binding signal with FLI1 is 1.18 fold enrichment (6-mer frequency, TF over GST control); with ELK1 it was 1.55 fold enrichment (6-mer frequency, TF over GST control); with GABPA it was 1.41 fold enrichment (6-mer frequency, TF over GST control); in the test with ERG, 1.35 fold enrichment (6-mer frequency, TF over GST control); in the test with ELF1 it was 1.32 fold enrichment (6-mer frequency, TF over GST control); with EHF it was 1.24 fold enrichment (6-mer frequency, TF over GST control). Further, the binding signal with SPI1 was 1.41 fold enrichment (6-mer frequency, TF over GST control); with SPIB, 1.48 fold enrichment (6-mer frequency, TF over GST control); with ELK3 it was 1.38 fold enrichment (6-mer frequency, TF over GST control).
Regarding TAGGGT, the binding signal with FLI1 was 1.04 fold enrichment (6-mer frequency, TF over GST control); with ELK1 it was 1.03 fold enrichment (6-mer frequency, TF over GST control); in the test with GABPA it was 1.11 fold enrichment (6-mer frequency, TF over GST control); with ERG, 1.03 fold enrichment (6-mer frequency, TF over GST control); with ELF1, 1.16 fold enrichment (6-mer frequency, TF over GST control); in the test with EHF, 1.09 fold enrichment (6-mer frequency, TF over GST control). In addition, the binding signal with SPI1 was 1.13 fold enrichment (6-mer frequency, TF over GST control); with SPIB, 1.1 fold enrichment (6-mer frequency, TF over GST control); in the test with ELK3, 1.04 fold enrichment (6-mer frequency, TF over GST control).
With TCCTGA, the binding signal in the test with FLI1 is 1.43 fold enrichment (6-mer frequency, TF over GST control); with ELK1, 1.45 fold enrichment (6-mer frequency, TF over GST control); in the test with GABPA, 1.47 fold enrichment (6-mer frequency, TF over GST control); with ERG, 1.5 fold enrichment (6-mer frequency, TF over GST control); in the test with ELF1, 1.41 fold enrichment (6-mer frequency, TF over GST control); with EHF it was 1.45 fold enrichment (6-mer frequency, TF over GST control). The binding signal is 1.47 fold enrichment (6-mer frequency, TF over GST control) with SPI1; 1.46 fold enrichment (6-mer frequency, TF over GST control) with SPIB; 1.54 fold enrichment (6-mer frequency, TF over GST control) in the test with ELK3.
For GCAAAA, the binding signal was 1.04 fold enrichment (6-mer frequency, TF over GST control) with FLI1; 1.08 fold enrichment (6-mer frequency, TF over GST control) with ELK1; 1.08 fold enrichment (6-mer frequency, TF over GST control) with GABPA; 1.05 fold enrichment (6-mer frequency, TF over GST control) in the test with ERG; 1.09 fold enrichment (6-mer frequency, TF over GST control) with ELF1; 1.14 fold enrichment (6-mer frequency, TF over GST control) with EHF. Moreover, the binding signal with SPI1 was 1.16 fold enrichment (6-mer frequency, TF over GST control); in the test with SPIB it was 1.13 fold enrichment (6-mer frequency, TF over GST control); with ELK3 it was 1.15 fold enrichment (6-mer frequency, TF over GST control).
